The supplement of paper PMC8728848
The sample as a whole holds a higher share of the strongest signals than the screen did.

Key:
Assay in all cases: glycan array binding signal (z-score within array); higher = stronger binding
Conditions in all cases: glycan notation: IUPAC condensed, linker removed
Fuc(a1-2)Gal = molecular target: Fuc(a1-2)Gal
Procedure, shortened: (§1)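 Glycan array binding is given as a within-array Z-score, which can be read as non-binding when negative. The arrays, 3228 of them, came from the Consortium for Functional Glycomics database and were retained only where the protein sequence was available. Z-scores were averaged across arrays of the same protein sequence at different concentrations or buffers and across linkers.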

[1] = molecular target: Fuc(a1-2)Gal(b1-3)GalNAc(b1-3)Gal(a1-4)Gal(b1-4)Glc
Procedure, shortened: as §1

Fuc(a1-2)Gal(b1-4)Glc6S = molecular target: Fuc(a1-2)Gal(b1-4)Glc6S
Procedure, shortened: as §1

[2] = molecular target: Fuc(a1-2)Gal(b1-4)GlcNAc(b1-3)Gal(b1-4)GlcNAc
Procedure, shortened: as §1

[3] = molecular target: Fuc(a1-2)Gal(b1-4)GlcNAc6S
Procedure, shortened: as §1

[4] = molecular target: Fuc(a1-2)[GalNAc(a1-3)]Gal(b1-3)GlcNAc(b1-2)Man(a1-3)[Fuc(a1-2)[GalNAc(a1-3)]Gal(b1-3)GlcNAc(b1-2)Man(a1-6)]Man(b1-4)GlcNAc(b1-4)GlcNAc
Procedure, shortened: as §1

[5] = molecular target: Fuc(a1-2)[GalNAc(a1-3)]Gal(b1-4)GlcNAc(b1-3)Gal(b1-4)GlcNAc(b1-3)Gal(b1-4)GlcNAc
Procedure, shortened: as §1

Fuc(a1-3)GlcNAc = molecular target: Fuc(a1-3)GlcNAc
Procedure, shortened: as §1

Gal(a1-3)Gal(b1-4)Glc = molecular target: Gal(a1-3)Gal(b1-4)Glc
Procedure, shortened: as §1

Gal(a1-3)Gal(b1-4)GlcNAc = molecular target: Gal(a1-3)Gal(b1-4)GlcNAc
Procedure, shortened: as §1

Gal(a1-3)GalNAc = molecular target: Gal(a1-3)GalNAc
Procedure, shortened: as §1

[6] = molecular target: Gal(b1-3)GalNAc(a1-3)[Fuc(a1-2)]Gal(b1-4)GlcNAc
Procedure, shortened: as §1

Gal(b1-3)GlcNAc = molecular target: Gal(b1-3)GlcNAc
Procedure, shortened: as §1

[7] = molecular target: Gal(b1-3)[Fuc(a1-4)]GlcNAc
Procedure, shortened: as §1

[8] = molecular target: Gal(b1-3)[Fuc(a1-4)]GlcNAc(b1-3)Gal(b1-4)GlcNAc
Procedure, shortened: as §1

[9] = molecular target: Gal(b1-4)GalNAc(b1-3)[Fuc(a1-2)]Gal(b1-4)GlcNAc
Procedure, shortened: as §1

Gal(b1-4)Glc6S = molecular target: Gal(b1-4)Glc6S
Procedure, shortened: as §1

[10] = molecular target: Gal(b1-4)GlcNAc(b1-2)Man(a1-3)[Gal(b1-4)GlcNAc(b1-2)Man(a1-6)]Man(b1-4)GlcNAc(b1-4)[Fuc(a1-6)]GlcNAc
Procedure, shortened: as §1

[11] = molecular target: Gal(b1-4)GlcNAc(b1-2)Man(a1-6)[GlcNAc(b1-2)Man(a1-3)]Man(b1-4)GlcNAc(b1-4)GlcNAc
Procedure, shortened: as §1

[12] = molecular target: Gal(b1-4)GlcNAc(b1-3)[Gal(b1-4)GlcNAc(b1-6)]GalNAc
Procedure, shortened: as §1

[13] = molecular target: Gal3S(b1-4)[Fuc(a1-3)]Glc6S
Procedure, shortened: as §1

[14] = molecular target: GalNAc(a1-3)GalNAc(a1-3)Gal(a1-4)Gal(b1-4)GlcNAc
Procedure, shortened: as §1

[15] = molecular target: GalNAc(b1-3)Gal(a1-4)Gal(b1-4)GlcNAc(b1-3)Gal(b1-4)Glc
Procedure, shortened: as §1

[16] = molecular target: GlcNAc(a1-4)Gal(b1-4)GalNAc
Procedure, shortened: as §1

[17] = molecular target: GlcNAc(a1-4)Gal(b1-4)GlcNAc(b1-3)Gal(b1-4)[Fuc(a1-3)]GlcNAc(b1-3)Gal(b1-4)[Fuc(a1-3)]GlcNAc
Procedure, shortened: as §1

[18] = molecular target: GlcNAc(b1-2)Man(a1-3)[GlcNAc(b1-2)Man(a1-6)]Man(b1-4)GlcNAc(b1-4)[Fuc(a1-6)]GlcNAc
Procedure, shortened: as §1

GlcNAc3Prop(b1-4)GlcNAc = molecular target: GlcNAc3Prop(b1-4)GlcNAc
Procedure, shortened: as §1

[19] = molecular target: Man(a1-2)Man(a1-6)[Man(a1-3)]Man(a1-6)[Man(a1-2)Man(a1-2)Man(a1-3)]Man
Procedure, shortened: as §1

[20] = molecular target: Neu5Ac(a2-3)Gal(b1-3)GlcNAc(b1-3)GalNAc
Procedure, shortened: as §1

[21] = molecular target: Neu5Ac(a2-3)Gal(b1-4)[Fuc(a1-3)]GlcNAc(b1-3)GalNAc
Procedure, shortened: as §1

[22] = molecular target: Neu5Ac(a2-6)Gal(b1-4)GlcNAc(b1-2)Man(a1-6)[Gal(b1-4)GlcNAc(b1-2)Man(a1-3)]Man(b1-4)GlcNAc(b1-4)GlcNAc
Procedure, shortened: as §1

[23] = molecular target: Neu5Ac(a2-6)Gal(b1-4)GlcNAc(b1-3)Gal(b1-4)[Fuc(a1-3)]GlcNAc(b1-3)Gal(b1-4)[Fuc(a1-3)]GlcNAc
Procedure, shortened: as §1

[24] = molecular target: Neu5Gc(a2-6)Gal(b1-4)GlcNAc
Procedure, shortened: as §1

B1: SRS2 (Toxoplasma gondii), O15695 (protein)
chain: MATRASLARQKTGAACLAVLTASPSVVAAKPWKRWVGVSVILASAFAVGVSAGPPYRYEPEKFTCRPKKGILSQWVSLLYQVQHNITFACEEATPVPTTLISEEHGLMVCAENMTPEECEANPAPLSAFLPGATKEWVTGDSVLTGLKISVPESQYPANAKSFRVGCRHNTKTGNTCMLTIHVEPRDPAVERQEARCSYTENSTLPKIFVTKDSNTMTLACGPHGAPMPESYTENYCSTPDTCDEKPFTSVIPGYLSKWFFGDPKSPLGARVRIPPEQIPSSPQINYFGCTGPTEGEGPKYNCTVPVPLGGGDPSEGSRPGGGSGGGKRGGGQGGGGSLAGFDFRQGSARHSLPSRMALSASALLAMTALAY
glycan array binding signal (z-score) (Fuc(a1-2)Gal): 0.535
glycan array binding signal (z-score) [1]: 0.231
glycan array binding signal (z-score) (Fuc(a1-2)Gal(b1-4)Glc6S): 0.222
glycan array binding signal (z-score) [2]: 0.699
glycan array binding signal (z-score) [3]: 0.345
glycan array binding signal (z-score) [4]: -0.13
glycan array binding signal (z-score) [5]: 0.391
glycan array binding signal (z-score) (Fuc(a1-3)GlcNAc): 0.522
glycan array binding signal (z-score) (Gal(a1-3)Gal(b1-4)Glc): -0.428
glycan array binding signal (z-score) (Gal(a1-3)Gal(b1-4)GlcNAc): 0.159
glycan array binding signal (z-score) (Gal(a1-3)GalNAc): 0.369
glycan array binding signal (z-score) [6]: -0.437
glycan array binding signal (z-score) (Gal(b1-3)GlcNAc): -0.506
glycan array binding signal (z-score) [7]: -0.246
glycan array binding signal (z-score) [8]: -0.495
glycan array binding signal (z-score) [9]: -0.802
glycan array binding signal (z-score) (Gal(b1-4)Glc6S): -0.35
glycan array binding signal (z-score) [10]: 1.54
glycan array binding signal (z-score) [11]: 1.51
glycan array binding signal (z-score) [12]: 6.82
glycan array binding signal (z-score) [13]: 2.13
glycan array binding signal (z-score) [14]: 0.55
glycan array binding signal (z-score) [15]: -0.134
glycan array binding signal (z-score) [16]: -0.448
glycan array binding signal (z-score) [17]: 2.07
glycan array binding signal (z-score) [18]: 14.3
glycan array binding signal (z-score) (GlcNAc3Prop(b1-4)GlcNAc): 0.829
glycan array binding signal (z-score) [19]: 0.304
glycan array binding signal (z-score) [20]: 1.3
glycan array binding signal (z-score) [21]: 1.72
glycan array binding signal (z-score) [22]: -0.203
glycan array binding signal (z-score) [23]: 0.576
glycan array binding signal (z-score) [24]: -0.03
